A short description of assay [1]: inhibitors of TNFa-induced NFkB p65 translocation, primary screen, imaging, HUVEC, MLSMR starter and 10KST1 sets (AID 438;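 active = inhibition above 20% together with a positive visual image hit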;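 also: compound added about 3h40 before a 20 min TNFalpha stimulation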;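 as to inhibition: signal is the nuclear over cytoplasmic p65 intensity ratio per well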). Particulars: HUVEC TNFa-induced p65 nuclear translocation; cell count: measured here: nuclei count (cytotoxicity indicator), at 2.08 µM; inhibition: at 2 µM, stronger effect = higher value, 0% TNFa-plus-vehicle, 100% no-TNFa wells.
Assay [2] is described as follows: reduction of polyQ htt aggregates in cells – imaging, exon1htt(103Q)mCFP cells, high-content imaging, primary screen (AID 483;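 active = visual image review flags a hit and inhibition of aggregation exceeds 20%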;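 also: compound exposure lasted 3 days before fixation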;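 as to nuclei count: percent of the per-plate median nuclei count of sample wells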). To be noted: exon1htt(103Q)mCFP cell line, aggregate imaging, at 2 µM; inhibition of aggregation: stronger effect = higher value; nuclei count: measured here: cell count, toxicity.
Assay [3] in a line: endothelial E-selectin expression blockers – imaging, HUVEC, immunofluorescence, MLSMR starter and 10KST1 sets, primary screen (AID 487;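 active = visually confirmed hit in the image check and inhibition above 20%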;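 as to inhibition: signal is fraction of cell area covered by stained E-selectin grains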;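 as to nuclei count: 100% = median nuclei count of all wells on the same plate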). To be noted: HUVEC TNFalpha-induced E-selectin immunofluorescence imaging, at 2 µM; inhibition: stronger effect = higher value; nuclei count: measured here: cell number, toxicity.
Assay [4] concerns the target Voltage-gated potassium channel subunit beta-2 (Rattus norvegicus) (UniProt P62483). The experiment in a line: inhibitors of rat Kvbeta2 reductase activity – biochemical, NADPH fluorescence, primary screen (AID 622;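 active = fluorescence slope higher than the sample average by over 3 SD, cut at about -0.22 in these data, passing the limit was not always enough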;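 also: slope of raw intensity against log time taken from 70 to 1610 s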). To be noted: recombinant KvBeta, 4-cyanobenzaldehyde reduction, at 10 µM, stronger effect = higher value.
Assay [5] shares this target. Briefly: enhancers of rat Kvbeta2 NADPH turnover – biochemical, NADPH fluorescence, primary screen (AID 623;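 active = NADPH fluorescence slope more negative than the mean of all samples by about 3 SD, 99.7% confidence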;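 also: fluorescence intensity change per second fitted from 20 to 320 s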). Particulars: Recombinant KvBeta, NADPH fluorescence decrease slope, 10 min; at 10 µM; stronger effect = lower value.
The target in assay [6] is Alpha-2C adrenergic receptor (Homo sapiens) (UniProt P18825). The experiment in a line: compounds altering alpha2C-coupled GIRK flux – cell-based, HEK293 alpha2C/GIRK1/2, thallium flux, primary screen (AID 624;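 active = fluorescence slope after compound addition differing from the mean of all screened samples at 99.7% confidence, in either direction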;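 also: slope of fluorescence ratio to pre-addition baseline per second over 15 to 24 s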). To be noted: thallium flux BTC fluorescence, at 10 µM, actives lie on both sides.
Assay [7] can be described thus: blockers of RIG-like receptor reporter activation – cell-based, Sendai virus stimulus, luciferase, 10K MLSCN set, TLR/RLR signaling modifier project, primary screen (AID 602276;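 active = inhibition at or above 50% at 10 µM; inactive = inhibition below 50%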;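 also: firefly luciferase from ISG56 promoter only with Renilla not read in this screen; 0% = Sendai virus plus DMSO and 100% = medium plus DMSO without virus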). Particulars: HEK293 RL24 IRF3 luciferase reporter, at 10 µM, stronger effect = higher value.
Assay [8] can be described thus: TLR3 IRF3 reporter activation blockers – cell-based, poly I:C stimulus, luciferase, 10K MLSCN set, primary screen (AID 602277). Particulars: HEK293-TLR3 RL24 IRF3 luciferase reporter, at 10 µM, stronger effect = higher value. A general note: Reporter assays use an easily measured gene product as a stand-in for the process of interest.

Active and inactive are the calls of the source.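 The calls were made as follows, unless noted: active = inhibition of the reporter signal at or above 50%; inactive = inhibition below 50%.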

As a reminder, the inhibition is the relative decrease from the control value, in per cent.

Sequence of Voltage-gated potassium channel subunit beta-2 (Rattus norvegicus) (P62483 whole entry, looked up): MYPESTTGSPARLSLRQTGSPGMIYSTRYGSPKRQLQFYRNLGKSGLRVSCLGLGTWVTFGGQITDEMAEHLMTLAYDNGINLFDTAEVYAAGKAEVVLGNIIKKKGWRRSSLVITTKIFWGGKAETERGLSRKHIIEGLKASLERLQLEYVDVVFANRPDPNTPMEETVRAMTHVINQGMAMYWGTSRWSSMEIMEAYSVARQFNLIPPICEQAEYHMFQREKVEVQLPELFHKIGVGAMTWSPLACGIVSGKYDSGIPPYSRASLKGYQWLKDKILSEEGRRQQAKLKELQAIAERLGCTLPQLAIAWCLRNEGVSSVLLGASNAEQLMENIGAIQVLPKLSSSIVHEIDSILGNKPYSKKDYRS
Sequence of Alpha-2C adrenergic receptor (Homo sapiens) (P18825 whole entry, looked up): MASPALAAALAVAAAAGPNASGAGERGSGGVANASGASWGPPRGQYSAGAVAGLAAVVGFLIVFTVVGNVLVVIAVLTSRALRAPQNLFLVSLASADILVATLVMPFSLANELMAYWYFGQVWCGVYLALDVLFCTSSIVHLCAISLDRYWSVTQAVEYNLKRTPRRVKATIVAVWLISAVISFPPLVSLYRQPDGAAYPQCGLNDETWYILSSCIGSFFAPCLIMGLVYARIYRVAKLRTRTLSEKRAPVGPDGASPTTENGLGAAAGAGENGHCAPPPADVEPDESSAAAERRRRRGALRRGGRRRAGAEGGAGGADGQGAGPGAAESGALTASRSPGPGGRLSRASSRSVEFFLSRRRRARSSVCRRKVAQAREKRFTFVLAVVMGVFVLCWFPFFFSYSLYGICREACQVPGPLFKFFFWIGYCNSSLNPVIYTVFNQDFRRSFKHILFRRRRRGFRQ

Consider `Cc1cc(C)n(CCc2nc(-c3cccs3)cs2)n1`, for which, in assay [1], the cell count came to 587. Besides, the inhibition in assay [1] was -10.1% (inactive); in assay [3] it was -52.1% (inactive); in assay [7] it was -6.14% (inactive); in assay [8], -42.1% (inactive). Moreover, in assay [2], the inhibition of aggregation is -5.8% (inactive). The nuclei count in assay [2] was found to be 98.6%; in assay [3], 112%. Further, the fluorescence slope in assay [4] is -0.603 (inactive). Further, in assay [5], the NADPH fluorescence slope is -5.2e-07 (inactive). In addition, in assay [6], the slope was 0.00641 (inactive).

For `CCC(=O)Nc1ccc(Cl)c(NC(=O)C(C)C)c1`, in assay [1], the cell count amounted to 410. Moreover, the inhibition in assay [1] is 0.3% (inactive); in assay [3], -111% (inactive); in assay [7], 5.28% (inactive); in assay [8], 25.2% (inactive). The inhibition of aggregation in assay [2] is -10.3% (inactive). The nuclei count turned out to be 105% in assay [2] and 81.5% in assay [3]. Further, the fluorescence slope in assay [4] is -0.47 (inactive). The NADPH fluorescence slope in assay [5] is -3.3e-05 (inactive). In addition, the slope in assay [6] was 0.00567 (inactive).

With `COCCOC(=O)C1=C(C)NC(=O)CC1c1cc2c(cc1Br)OCO2` (centres undefined), the cell count in assay [1] is 424. For the same compound, the inhibition is 4.1% (inactive) in assay [1], -12.8% (inactive) in assay [3], 17.3% (inactive) in assay [7] and 16.1% (inactive) in assay [8]. Further, in assay [2], the inhibition of aggregation is 16.1% (inactive). The figures for the nuclei count in assay [2] and in assay [3] were 104% and 95.1%, respectively. Besides, in assay [4], the fluorescence slope was -0.395 (inactive). Moreover, the NADPH fluorescence slope in assay [5] is -2.8e-05 (inactive). The slope in assay [6] was 0.0043 (inactive).

Take `C=CCn1c(=O)n(CCOC)c(=O)c2sc3ccccc3c21`: the cell count in assay [1] stood at 733. In addition, the inhibition in assay [1] is -3.4% (inactive); in assay [3] it was -34% (inactive); in assay [7], -6.44% (inactive); in assay [8], 51% (active). Besides, the inhibition of aggregation in assay [2] is -12% (inactive). Moreover, the nuclei count was 87.6% in assay [2] and 102% in assay [3]. For the same compound, the fluorescence slope in assay [4] was -0.566 (inactive). In assay [5], the NADPH fluorescence slope is -3.7e-05 (inactive). Further, the slope in assay [6] is 0.00805 (inactive).

Take `CCOCC(=O)Nc1c(C(=O)Nc2ccc(OC)cc2OC)oc2ccccc12`: the cell count in assay [1] turned out to be 543. Besides, the inhibition in assay [1] is -4.1% (inactive); in assay [3] it was 52.4% (inactive); in assay [7], -20.7% (inactive); in assay [8] it was -15.2% (inactive). Also, in assay [2], the inhibition of aggregation was 19.2% (inactive). For the same compound, the figures for the nuclei count in assay [2] and in assay [3] were 93.9% and 57.7%, respectively. Besides, in assay [4], the fluorescence slope was -0.19 (inactive). Further, the NADPH fluorescence slope in assay [5] is -9.5e-06 (inactive). The slope in assay [6] was 0.00574 (inactive).

In the case of `CCN(CCNC(=O)CS(=O)(=O)Cc1nc(-c2cccc(OC)c2)oc1C)c1ccccc1`, the cell count in assay [1] came out at 644. In addition, the inhibition was -27.6% (inactive) in assay [1], -37.8% (inactive) in assay [3], 13.7% (inactive) in assay [7] and 20.1% (inactive) in assay [8]. Further, in assay [2], the inhibition of aggregation was -16.4% (inactive). Further, the figures for the nuclei count in assay [2] and in assay [3] were 121% and 107%, respectively. Further, in assay [4], the fluorescence slope is -0.53 (inactive). The NADPH fluorescence slope in assay [5] is -4e-05 (inactive). Moreover, in assay [6], the slope was 0.00529 (inactive).

For `O=C(NCC1CCCO1)C1CCN(c2ccc(S(=O)(=O)N3CCCC3)cc2)CC1` (centres undefined), the cell count in assay [1] amounted to 446. In addition, the inhibition is 8.5% (inactive) in assay [1], -38.5% (inactive) in assay [3], 5.23% (inactive) in assay [7] and 21.3% (inactive) in assay [8]. Further, the inhibition of aggregation in assay [2] was -5.9% (inactive). For the same compound, the figures for the nuclei count in assay [2] and in assay [3] were 103% and 108%, respectively. Besides, the fluorescence slope in assay [4] was -0.434 (inactive). The NADPH fluorescence slope in assay [5] is -3.3e-05 (inactive). The slope in assay [6] is 0.0046 (inactive).

In the case of `O=C(Nc1ccccc1N1CCCCC1)c1ncoc1-c1ccc(F)cc1`, the cell count in assay [1] was determined as 426. Also, the inhibition in assay [1] was -1.8% (inactive); in assay [3] it was -180% (inactive); in assay [7], -3.24% (inactive); in assay [8] it was -51.9% (inactive). Besides, the inhibition of aggregation in assay [2] is -0.9% (inactive). In addition, the nuclei count is 87.1% in assay [2] and 122% in assay [3]. Also, the fluorescence slope in assay [4] is -0.424 (inactive). For the same compound, the NADPH fluorescence slope in assay [5] is 4.4e-06 (inactive). The slope in assay [6] is 0.00948 (inactive).

Turning to `CCOC(=O)N1CCN(c2cc(=O)n(-c3ccccc3Cl)c(=O)[nH]2)CC1`, in assay [1], the cell count came out at 553. For the same compound, the inhibition in assay [1] was -7.4% (inactive); in assay [3] it was 15% (inactive); in assay [7], -11.4% (inactive); in assay [8] it was 11.8% (inactive). Moreover, the inhibition of aggregation in assay [2] is 12.5% (inactive). Besides, the nuclei count in assay [2] stood at 84.2%; in assay [3], 90.2%. Besides, the fluorescence slope in assay [4] was -0.581 (inactive). In addition, in assay [5], the NADPH fluorescence slope is -4.3e-05 (inactive). For the same compound, in assay [6], the slope was 0.00703 (inactive).

Turning to `O=C(c1ccc(Cl)cc1)N1CCCCC(Sc2nnc(-c3ccc4c(c3)OCO4)o2)C1=O` (centres undefined), in assay [1], the cell count came out at 505. The inhibition in assay [1] is -13.7% (inactive); in assay [3] it was -71.6% (inactive); in assay [7], -180% (inactive); in assay [8], 92% (active). Also, the inhibition of aggregation in assay [2] is 14.1% (inactive). Moreover, the nuclei count in assay [2] is 93.7%; in assay [3] it was 145%. Also, in assay [4], the fluorescence slope was -0.624 (inactive). Besides, in assay [5], the NADPH fluorescence slope is -3.6e-05 (inactive). Moreover, the slope in assay [6] is 0.00978 (inactive).

Turning to `C=C(C)c1cccc(C(C)(C)NC(=O)NCC2CCCO2)c1` (centres undefined), the cell count in assay [1] worked out at 496. The inhibition in assay [1] was 2.3% (inactive); in assay [3] it was -31.1% (inactive); in assay [7], 7.08% (inactive); in assay [8] it was 9.27% (inactive). Also, the inhibition of aggregation in assay [2] was -23% (inactive). Further, the nuclei count in assay [2] is 108%; in assay [3], 113%. Also, in assay [4], the fluorescence slope is -0.362 (inactive). Also, the NADPH fluorescence slope in assay [5] was -5.6e-05 (inactive). In addition, in assay [6], the slope was 0.0056 (inactive).

In the case of `FC(F)(F)c1cccc(N2CCN(c3nnnn3-c3ccccc3)CC2)c1`, in assay [1], the cell count came out at 394. Moreover, the inhibition in assay [1] was -3.8% (inactive); in assay [3], -98.2% (inactive); in assay [7], 10.2% (inactive); in assay [8] it was 2.35% (inactive). Moreover, the inhibition of aggregation in assay [2] was -1.6% (inactive). The nuclei count is 96.2% in assay [2] and 112% in assay [3]. In addition, in assay [4], the fluorescence slope was -0.647 (inactive). The NADPH fluorescence slope in assay [5] was 1.2e-05 (inactive). In assay [6], the slope was 0.00945 (inactive).

Turning to `COCCNC(=O)CCc1nc(-c2ccccc2)no1`, the cell count in assay [1] stood at 294. Besides, the inhibition in assay [1] was -5% (inactive); in assay [3], -98.3% (inactive); in assay [7] it was 18.6% (inactive); in assay [8] it was 16.3% (inactive). For the same compound, the inhibition of aggregation in assay [2] was -9.3% (inactive). For the same compound, the results for the nuclei count in assay [2] and in assay [3] were 103% and 123%, respectively. In addition, in assay [4], the fluorescence slope is -0.504 (inactive). In addition, in assay [5], the NADPH fluorescence slope was 2.6e-05 (inactive). For the same compound, in assay [6], the slope was 0.00646 (inactive).

`O=c1cnnc(NCc2ccccc2)[nH]1`: the cell count in assay [1] was determined as 696. For the same compound, the inhibition in assay [1] was -11.2% (inactive); in assay [3], -32.9% (inactive); in assay [7], 1.13% (inactive); in assay [8], 8.35% (inactive). Besides, in assay [2], the inhibition of aggregation is 9.3% (inactive). Also, the figures for the nuclei count in assay [2] and in assay [3] were 99.5% and 105%, respectively. In assay [4], the fluorescence slope was -0.418 (inactive). The NADPH fluorescence slope in assay [5] was -2.6e-05 (inactive). Moreover, the slope in assay [6] is 0.00324 (inactive).

(Values after PubChem BioAssay.)
